Assay results as given in the supplement of paper PMC11732987, “Enantioselective OTUD7B fragment discovery through chemoproteomics screening and high-throughput optimisation” (Communications Chemistry, 2025).

Tests used:
Experiment in all cases: log2 ratio of Biotin-Ahx-Ub-VS probe labelling (fragment/DMSO); higher = less target engagement (more negative = stronger competition), active = hit call of the paper (q ≤ 0.05, log2 ratio ≤ -1)
Conditions in all cases: compound concentration: 200 uM; treatment time: 3 h
[1] = target: T1, USP19 (UniProt O94966)
T1 sequence (whole entry): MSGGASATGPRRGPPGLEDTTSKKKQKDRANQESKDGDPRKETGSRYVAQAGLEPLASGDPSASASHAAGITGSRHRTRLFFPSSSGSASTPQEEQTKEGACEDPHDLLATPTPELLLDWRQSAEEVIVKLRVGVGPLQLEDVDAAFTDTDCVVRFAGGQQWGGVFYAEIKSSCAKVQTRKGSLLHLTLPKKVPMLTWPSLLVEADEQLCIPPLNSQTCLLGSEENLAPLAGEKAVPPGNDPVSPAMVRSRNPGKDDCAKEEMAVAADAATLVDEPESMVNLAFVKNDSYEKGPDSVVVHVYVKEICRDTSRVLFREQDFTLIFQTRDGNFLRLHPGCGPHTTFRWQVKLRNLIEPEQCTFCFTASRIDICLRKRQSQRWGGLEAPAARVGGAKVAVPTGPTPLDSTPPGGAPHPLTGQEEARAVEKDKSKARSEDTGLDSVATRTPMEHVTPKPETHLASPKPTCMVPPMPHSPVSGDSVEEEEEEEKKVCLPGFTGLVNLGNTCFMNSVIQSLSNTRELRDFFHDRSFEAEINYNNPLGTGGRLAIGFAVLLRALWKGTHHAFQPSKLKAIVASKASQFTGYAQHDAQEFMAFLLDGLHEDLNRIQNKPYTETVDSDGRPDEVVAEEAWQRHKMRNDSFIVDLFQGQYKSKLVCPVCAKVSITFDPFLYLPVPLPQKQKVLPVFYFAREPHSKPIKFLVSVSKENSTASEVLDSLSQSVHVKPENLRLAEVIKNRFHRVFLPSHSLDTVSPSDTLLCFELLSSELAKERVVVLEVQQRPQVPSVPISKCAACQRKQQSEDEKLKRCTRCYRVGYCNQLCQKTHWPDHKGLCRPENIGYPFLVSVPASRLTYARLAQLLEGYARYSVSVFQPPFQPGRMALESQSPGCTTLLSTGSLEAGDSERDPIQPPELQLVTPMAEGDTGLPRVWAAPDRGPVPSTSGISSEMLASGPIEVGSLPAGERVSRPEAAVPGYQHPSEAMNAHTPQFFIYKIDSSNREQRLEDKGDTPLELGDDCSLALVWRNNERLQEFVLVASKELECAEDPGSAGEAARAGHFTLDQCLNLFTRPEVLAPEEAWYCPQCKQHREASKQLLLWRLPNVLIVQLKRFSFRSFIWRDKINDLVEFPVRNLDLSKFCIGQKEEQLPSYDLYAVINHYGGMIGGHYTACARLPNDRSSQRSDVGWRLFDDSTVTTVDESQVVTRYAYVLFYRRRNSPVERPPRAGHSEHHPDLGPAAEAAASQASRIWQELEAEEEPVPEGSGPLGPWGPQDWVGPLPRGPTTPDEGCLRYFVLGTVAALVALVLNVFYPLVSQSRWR
Procedure, shortened: (§1)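 HEK293T lysate in Tris/CHAPS/IGEPAL buffer with protease inhibitors (495 µg per sample) was given fragment at 200 µM or vehicle for 3 h, in triplicate. It then received Biotin-Ahx-Ub-VS at 0.5 µM final for 1 h. Labelled DUBs were NeutrAvidin-enriched, digested with LysC and trypsin, and run by diaPASEF LC-MS/MS. Values are average log2 fragment/vehicle ratios by unpaired t-test on global-median-normalised Spectronaut quantities of proteins with ≥2 unique peptides.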

[2] = target: USP24 (UniProt Q9UPU5)
Chain of USP24 (Q9UPU5 whole entry): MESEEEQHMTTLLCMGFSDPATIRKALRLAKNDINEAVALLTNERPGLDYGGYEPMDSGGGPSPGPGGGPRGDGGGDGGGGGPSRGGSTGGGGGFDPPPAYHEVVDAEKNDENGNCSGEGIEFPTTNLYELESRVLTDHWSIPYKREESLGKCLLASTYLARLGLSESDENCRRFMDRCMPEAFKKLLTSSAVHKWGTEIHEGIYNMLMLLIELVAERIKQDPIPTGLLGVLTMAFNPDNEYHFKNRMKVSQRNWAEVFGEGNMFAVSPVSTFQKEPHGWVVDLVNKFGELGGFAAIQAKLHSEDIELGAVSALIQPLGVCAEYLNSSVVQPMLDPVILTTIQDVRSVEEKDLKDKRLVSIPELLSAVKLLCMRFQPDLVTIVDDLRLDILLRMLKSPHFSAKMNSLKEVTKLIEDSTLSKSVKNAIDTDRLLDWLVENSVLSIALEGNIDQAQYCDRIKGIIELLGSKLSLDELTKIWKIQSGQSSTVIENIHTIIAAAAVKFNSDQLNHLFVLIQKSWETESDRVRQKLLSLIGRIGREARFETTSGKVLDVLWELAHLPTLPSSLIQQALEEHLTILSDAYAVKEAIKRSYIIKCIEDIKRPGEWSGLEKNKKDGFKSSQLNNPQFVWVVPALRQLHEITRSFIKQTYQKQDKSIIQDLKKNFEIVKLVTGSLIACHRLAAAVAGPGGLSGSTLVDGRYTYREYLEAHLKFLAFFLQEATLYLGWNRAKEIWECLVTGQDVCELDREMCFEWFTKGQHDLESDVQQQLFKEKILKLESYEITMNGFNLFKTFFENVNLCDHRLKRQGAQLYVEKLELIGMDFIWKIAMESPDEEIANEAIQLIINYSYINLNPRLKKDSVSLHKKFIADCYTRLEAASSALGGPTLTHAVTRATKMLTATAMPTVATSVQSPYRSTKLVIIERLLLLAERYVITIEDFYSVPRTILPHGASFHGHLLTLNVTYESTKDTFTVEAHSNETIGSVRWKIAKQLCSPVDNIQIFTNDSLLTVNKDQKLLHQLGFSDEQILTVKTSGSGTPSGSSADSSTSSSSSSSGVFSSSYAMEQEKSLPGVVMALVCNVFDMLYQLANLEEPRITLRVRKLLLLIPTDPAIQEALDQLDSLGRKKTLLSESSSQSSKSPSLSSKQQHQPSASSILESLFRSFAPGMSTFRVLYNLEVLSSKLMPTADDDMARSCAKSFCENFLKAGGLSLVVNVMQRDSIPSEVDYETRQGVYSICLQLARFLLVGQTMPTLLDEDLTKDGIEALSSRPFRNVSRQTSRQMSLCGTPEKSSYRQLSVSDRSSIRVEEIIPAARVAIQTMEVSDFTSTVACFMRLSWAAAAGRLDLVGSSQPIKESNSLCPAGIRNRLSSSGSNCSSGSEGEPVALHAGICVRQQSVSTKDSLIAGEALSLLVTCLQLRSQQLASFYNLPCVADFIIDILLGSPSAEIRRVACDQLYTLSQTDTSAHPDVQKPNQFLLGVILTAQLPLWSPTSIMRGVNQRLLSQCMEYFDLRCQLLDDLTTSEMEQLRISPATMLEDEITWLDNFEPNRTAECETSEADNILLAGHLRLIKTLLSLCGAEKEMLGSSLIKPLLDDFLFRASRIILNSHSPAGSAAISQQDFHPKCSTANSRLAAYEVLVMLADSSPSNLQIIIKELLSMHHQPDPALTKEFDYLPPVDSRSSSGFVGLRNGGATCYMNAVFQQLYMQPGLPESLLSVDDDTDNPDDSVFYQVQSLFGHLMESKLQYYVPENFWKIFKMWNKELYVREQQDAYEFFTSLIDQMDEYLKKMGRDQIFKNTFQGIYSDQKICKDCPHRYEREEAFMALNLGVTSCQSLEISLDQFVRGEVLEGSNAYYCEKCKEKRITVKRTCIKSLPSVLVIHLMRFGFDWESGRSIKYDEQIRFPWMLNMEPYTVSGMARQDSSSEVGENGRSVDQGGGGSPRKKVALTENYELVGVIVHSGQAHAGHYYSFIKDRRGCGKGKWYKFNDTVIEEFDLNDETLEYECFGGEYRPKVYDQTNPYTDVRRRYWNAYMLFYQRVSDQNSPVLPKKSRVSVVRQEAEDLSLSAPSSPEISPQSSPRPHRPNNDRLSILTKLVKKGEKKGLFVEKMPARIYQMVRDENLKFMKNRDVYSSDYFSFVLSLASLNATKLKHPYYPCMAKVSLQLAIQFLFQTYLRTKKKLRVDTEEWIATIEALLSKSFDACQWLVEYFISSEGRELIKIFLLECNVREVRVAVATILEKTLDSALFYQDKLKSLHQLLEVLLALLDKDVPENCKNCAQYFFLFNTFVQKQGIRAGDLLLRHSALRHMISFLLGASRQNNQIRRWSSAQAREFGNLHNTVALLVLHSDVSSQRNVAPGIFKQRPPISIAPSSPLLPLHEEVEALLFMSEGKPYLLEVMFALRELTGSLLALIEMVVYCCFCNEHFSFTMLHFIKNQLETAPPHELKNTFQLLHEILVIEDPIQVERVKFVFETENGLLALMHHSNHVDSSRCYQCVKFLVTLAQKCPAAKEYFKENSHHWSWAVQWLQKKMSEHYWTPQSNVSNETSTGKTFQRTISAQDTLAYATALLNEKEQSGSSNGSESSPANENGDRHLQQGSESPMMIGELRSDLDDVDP
Procedure, shortened: as §1

[3] = target: T2, USP25 (UniProt Q9UHP3)
T2 sequence (whole entry): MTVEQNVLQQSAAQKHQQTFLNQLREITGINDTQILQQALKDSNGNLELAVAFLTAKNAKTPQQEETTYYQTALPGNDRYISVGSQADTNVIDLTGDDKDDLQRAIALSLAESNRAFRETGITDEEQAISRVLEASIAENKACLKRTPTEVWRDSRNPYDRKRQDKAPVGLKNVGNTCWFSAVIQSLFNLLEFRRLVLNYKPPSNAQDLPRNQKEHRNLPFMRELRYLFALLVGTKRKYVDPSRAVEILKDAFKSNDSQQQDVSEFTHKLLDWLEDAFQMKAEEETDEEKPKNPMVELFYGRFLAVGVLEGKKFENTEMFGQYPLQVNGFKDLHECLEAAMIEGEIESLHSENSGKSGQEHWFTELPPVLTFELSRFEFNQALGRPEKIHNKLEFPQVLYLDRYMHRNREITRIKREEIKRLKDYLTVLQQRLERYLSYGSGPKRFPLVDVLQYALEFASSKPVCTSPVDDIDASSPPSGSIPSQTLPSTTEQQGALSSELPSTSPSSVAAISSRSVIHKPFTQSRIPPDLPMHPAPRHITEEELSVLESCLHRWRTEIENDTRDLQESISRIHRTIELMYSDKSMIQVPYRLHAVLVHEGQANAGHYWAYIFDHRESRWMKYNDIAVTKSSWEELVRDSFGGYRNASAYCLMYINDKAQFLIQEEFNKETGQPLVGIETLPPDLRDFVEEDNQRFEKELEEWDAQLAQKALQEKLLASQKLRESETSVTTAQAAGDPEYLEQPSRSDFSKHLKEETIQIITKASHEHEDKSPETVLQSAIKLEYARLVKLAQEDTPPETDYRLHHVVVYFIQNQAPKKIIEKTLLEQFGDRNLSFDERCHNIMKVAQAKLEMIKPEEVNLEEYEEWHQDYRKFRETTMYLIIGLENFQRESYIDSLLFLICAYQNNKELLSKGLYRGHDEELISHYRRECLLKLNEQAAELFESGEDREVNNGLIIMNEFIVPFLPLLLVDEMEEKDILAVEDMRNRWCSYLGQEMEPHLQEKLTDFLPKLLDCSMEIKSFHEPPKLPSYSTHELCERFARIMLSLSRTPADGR
Procedure, shortened: as §1

[4] = target: T3, USP28 (UniProt Q96RU2)
T3 sequence (whole entry): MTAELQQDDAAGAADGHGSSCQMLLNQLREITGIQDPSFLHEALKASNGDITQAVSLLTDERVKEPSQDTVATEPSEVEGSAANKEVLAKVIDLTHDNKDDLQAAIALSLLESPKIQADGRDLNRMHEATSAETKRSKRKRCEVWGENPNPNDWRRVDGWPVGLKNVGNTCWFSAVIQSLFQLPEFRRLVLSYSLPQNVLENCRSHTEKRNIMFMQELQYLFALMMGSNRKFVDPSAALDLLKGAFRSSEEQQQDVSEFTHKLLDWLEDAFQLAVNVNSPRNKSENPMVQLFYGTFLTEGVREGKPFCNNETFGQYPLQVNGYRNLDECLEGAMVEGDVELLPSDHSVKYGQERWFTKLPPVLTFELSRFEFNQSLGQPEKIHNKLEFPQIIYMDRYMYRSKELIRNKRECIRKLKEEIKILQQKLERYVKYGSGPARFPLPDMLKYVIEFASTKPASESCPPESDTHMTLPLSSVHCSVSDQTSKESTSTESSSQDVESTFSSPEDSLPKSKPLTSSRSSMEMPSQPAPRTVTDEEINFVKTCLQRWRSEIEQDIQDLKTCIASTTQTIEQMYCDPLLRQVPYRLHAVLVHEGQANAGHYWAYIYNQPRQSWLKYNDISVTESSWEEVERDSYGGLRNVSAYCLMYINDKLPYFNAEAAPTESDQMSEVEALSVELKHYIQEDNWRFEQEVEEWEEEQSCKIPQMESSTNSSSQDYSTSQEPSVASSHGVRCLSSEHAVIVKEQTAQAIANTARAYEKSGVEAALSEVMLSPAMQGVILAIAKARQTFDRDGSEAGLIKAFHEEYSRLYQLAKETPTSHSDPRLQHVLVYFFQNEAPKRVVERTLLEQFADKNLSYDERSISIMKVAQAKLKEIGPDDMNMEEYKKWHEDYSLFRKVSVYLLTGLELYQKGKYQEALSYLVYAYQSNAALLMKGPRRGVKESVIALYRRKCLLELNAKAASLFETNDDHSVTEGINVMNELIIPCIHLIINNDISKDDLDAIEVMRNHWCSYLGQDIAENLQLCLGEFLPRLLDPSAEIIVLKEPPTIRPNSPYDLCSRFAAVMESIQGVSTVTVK
Procedure, shortened: as §1

Measured: log2 ratio of Biotin-Ahx-Ub-VS probe labelling

COc1ccc(CN(C)C(=O)CCl)cc1
inactive: [1] -0.211 | [2] -0.564 | [3] -0.245 | [4] -0.499
